SMARCA2 activ: SMARCA2 function activation, primary screen; MG213 cells, MMTV-luciferase reporter, dexamethasone, overnight; activation, % at 9.1 µM; 1% of 370,000 active; AID 652017; in the data active = activation above about 7.8%;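 also: 0% = vehicle wells and 100% = reference activator wells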
esBAF inh: blocks esBAF chromatin remodeling in mouse ES cells. Bmi1-luciferase knock-in reporter, 24 h; 100% = twice the neutral-well signal. reporter increase, % at 12.5 µM. 2% of 350,000 active. AID 602393; in the data active = activation above about 40%; inconclusive = no clear call, values can overlap the other calls;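 also: 0% = median of the plate's neutral control wells and 100% = double that signal; a rise in the Bmi1 reporter signal indicates esBAF inhibition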
NR3A LBD binder: NR3A (human) ligand-binding domain modulation; NR3A LBD differential scanning fluorimetry, Tm shift; 0% = protein alone, 100% = glycine-bound protein; Tm shift relative to glycine control, % at 25 µM; 2.5% of 340,000 active;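 active = melting temperature shift of at least 10% of the positive control shift, at one fixed dose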
Vif imaging: inhibitors of HIV Vif; HEK293T cells, Vif self-association by quenched fluorescence, imaging, 24 h; inhibition, % at 7.49 µM; 0.35% of 340,000 active; AID 602346; in the data active = inhibition above about 50%, passing the limit was not always enough; inconclusive = no clear call, values can overlap the other calls; inactive = below about 31%
NadD inh: blocks S. aureus nicotinate mononucleotide adenylyltransferase; 0.78% of 360,000 active; inhibition, % at 20 µM; purified NadD enzyme, colorimetric absorbance read-out; AID 602399; in the data active = inhibition above about 26%
SKN-1 block: blocks SKN-1 activity in C. elegans; inhibition, % at 21.8 µM; C. elegans VP596 Pgst-4::GFP/RFP ratio, acrylamide-induced, 24 h; 0.49% of 360,000 active;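 active = interference check ratio from 0.5 to 1.5 plus GFP to RFP signal ratio inhibition reaching or exceeding a fixed threshold, cut at about 30% in these data, passing the limit was not always enough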
An asterisk follows results filed as active; ? = inconclusive; nt = no result shown. Only some compounds are listed: those with a hit (about 5.2% of all), similar ones and a draw of the others.

SMILES | SMARCA2 activ | esBAF inh | NR3A LBD binder | Vif imaging | NadD inh | SKN-1 block
O=C(O)[C@@H]1[C@@H](CO)[C@@H]2Cn3c(ccc(-c4cncnc4)c3=O)[C@H]1N2C(=O)NC1CCCC1 | nt | 2 | nt | nt | nt | nt
CC(C)CCNC(=O)c1c(N)n(Cc2ccc3c(c2)OCO3)c2nc3ccccc3nc12 | -4 | nt | 32* | 14 | 16 | 7
O=C(O)[C@@H]1[C@@H](CO)[C@@H]2Cn3c(ccc(C4=CCCC4)c3=O)[C@H]1N2C(=O)Cc1ccccn1 | nt | 2 | nt | nt | nt | nt
CCN1[C@@H]2Cn3c(ccc(-c4cccc(C(=O)N(C)C)c4)c3=O)[C@H]1[C@@H](C(=O)OC)[C@@H]2CO | nt | -9 | nt | nt | nt | nt
COc1cc(/C=C2\C(=O)NC(=O)N(c3ccccc3)C2=O)cc(OC)c1O | -3 | 0 | 11* | nt | 0 | 6
CC(C)CNC(=O)c1c(N)n(Cc2ccc3c(c2)OCO3)c2nc3ccccc3nc12 | -2 | nt | 22* | 1 | 11 | 2
COc1ccc(-c2cc(-c3ccccc3)[n+](C)c(-c3ccccc3)c2)cc1 | -9 | nt | -2 | -24 | 14 | 7
CCN1C[C@]2(COC(=O)c3ccccc3N)CC[C@H](OC)C34[C@@H]5C[C@H]6[C@H](OC)[C@@H]5[C@](O)(C[C@@H]6OC)[C@@](O)([C@H]13)[C@@H](OC)[C@@H]42 | -1 | 1 | 10* | nt | 2 | -9
COC(=O)[C@H]1[C@H](CO)[C@H]2Cn3c(ccc(-c4ccccc4)c3=O)[C@@H]1N2CC1CCCCC1 | nt | -6 | nt | nt | nt | nt
COC(=O)[C@H]1[C@H](CO)[C@H]2Cn3c(ccc(-c4ccc(OC)cc4)c3=O)[C@@H]1N2C(=O)c1ccccc1F | nt | 0 | nt | nt | nt | nt
CN1CCN(c2nc(N)c(Br)c(Cl)n2)CC1 | 3 | -7 | 14* | -6 | -6 | 24
O=c1c2ccccc2nc(-c2ccccc2)n1-n1cccc1 | 2 | -6 | 11* | -23 | -4 | -10
Cc1cccc(OP(N)(=O)Oc2cccc(C)c2)c1 | -3 | nt | 0 | 0 | -1 | 0
O=C(O)[C@@H]1[C@@H](CO)[C@@H]2Cn3c(cccc3=O)[C@H]1N2C(=O)c1ccccc1 | nt | 0 | nt | nt | nt | nt
N#CC1=C(N)Oc2c(c(=O)oc3ccccc23)C1c1cccnc1 (centres undefined) | -2 | nt | -2 | 17 | 1 | 1
CC=Cc1ccc2n(c1=O)C[C@H]1[C@H](CO)[C@@H](C(=O)OC)[C@@H]2N1C(=O)CC1CC1 (mixture of isomers) | nt | -3 | nt | nt | nt | nt
COC(=O)[C@@H]1[C@@H](CO)[C@@H]2Cn3c(ccc(-c4cncnc4)c3=O)[C@H]1N2S(=O)(=O)c1ccccc1C | nt | 1 | nt | nt | nt | nt
CC1=CC2OC3CC4OC(=O)C=CC=CC(C(C)O)OCC(O)C5(C)OC5C(=O)OCC2(CC1O)C4(C)C31CO1 (centres undefined) | -10 | nt | -3 | -7 | -3 | 40*
CCCCCn1c(=O)c(C(=O)Nc2ccccc2C)c(O)c2ccccc21 | 7 | 51* | -1 | -3 | -8 | 1
O=C(O)[C@@H]1[C@@H](CO)[C@@H]2Cn3c(ccc(-c4ccncc4)c3=O)[C@H]1N2C(=O)C1CC1 | nt | 1 | nt | nt | nt | nt
CN1CCN(c2ccc([N+](=O)[O-])c3no[n+]([O-])c23)CC1 | -8 | -9 | -1 | -1 | 0 | -14
Cc1ccc(C(=O)C2CN(C)CC2C(=O)c2ccc(C)cc2)cc1 (centres undefined) | 1 | 60* | 2 | 1 | -5 | 4
COC(=O)[C@H]1[C@H](CO)[C@H]2Cn3c(ccc(-c4ccncc4)c3=O)[C@@H]1N2CCc1ccccc1 | nt | 0 | nt | nt | nt | nt
Cc1cccc(S(=O)(=O)N2[C@@H]3Cn4c(ccc(-c5ccncc5)c4=O)[C@H]2[C@@H](C(=O)O)[C@@H]3CO)c1 | nt | -2 | nt | nt | nt | nt
Cc1ccc(C(=O)C2CN3CCC2CC3)cc1 (centres undefined) | 2 | -11 | 0 | 4 | 3 | 23
SMILES | SMARCA2 activ | esBAF inh | NR3A LBD binder | Vif imaging | NadD inh | SKN-1 block
Cc1ccc(Cn2nc(C(=O)Nc3ccc(Br)cc3)cc2C)cc1 | -4 | 59* | -18 | -8 | -3 | 5
c1ccc(-c2nc3ccccc3nc2-c2ccc(CN3CCC(n4nnc5ccccc54)CC3)cc2)cc1 | -3 | nt | nt | nt | nt | nt
CCc1ccc(-c2nn(Cc3ccccc3)cc2C=O)cc1 | 5 | 67* | -1 | 14 | -10 | 8
CC(C)c1cccc(C(C)C)c1OCCn1ccnc1 | -3 | 5 | -5 | 1 | -5 | 34*
C=CCCC1(C2=CCCCC2)C(=O)NC(=O)NC1=O | -4 | nt | 15* | -1 | 0 | -11
CCCNC(=O)c1c(N)n(Cc2ccc3c(c2)OCO3)c2nc3ccccc3nc12 | nt | 2 | 21* | -9 | 10 | -6
O=c1c2ccccc2nc(-c2ccccc2)n1-c1ccccc1 | -1 | -2 | 1 | -1 | 0 | 3
CCCCn1c(O)c(/C=N/NC(=O)c2ccncc2)c(=O)[nH]c1=S | -4 | nt | -5 | 2 | -2 | 16
COC(=O)[C@H]1N[C@H]2c3ccc(C4=CCCC4)c(=O)n3C[C@H]2[C@@H]1CO | nt | -3 | nt | nt | nt | nt
O=C(/C=C/c1c[nH]c2ccccc12)c1c(O)n(CCc2ccccc2)c(=O)[nH]c1=O | -3 | nt | -2 | 3 | 18 | 40*
Cc1cccc(S(=O)(=O)N2[C@@H]3c4ccc(-c5ccccc5)c(=O)n4C[C@H]2[C@H](CO)[C@H]3C(=O)O)c1 | nt | -5 | nt | nt | nt | nt
CC1(C)OC(c2ccccc2)=C/C(=C/C=C2C(=O)NC(=O)NC2=O)O1 | -1 | nt | 0 | 3 | 4 | 46*
CCOC(=O)c1cc2c(cn1)[nH]c1ccccc12 | 5 | 50* | 4 | -8 | -6 | 9
C[C@]12CC[C@H](O)CC1=CC(=O)C1C2CC[C@]2(C)C(=O)CCC12 (some centres undefined) | -6 | -3 | 3 | 18 | 1 | 8
C/C=C/c1ccc([C@H]2[C@@H](CO)N3CCCCN(C(=O)Cc4ccncc4)C[C@H]23)cc1 | nt | -5 | nt | nt | nt | nt
CC1Oc2cc3c(-c4c(O)cc(O)c5c(O)c6c(cc45)OC(C)C(C)C6=O)c(O)cc(O)c3c(O)c2C(=O)C1C (centres undefined) | nt | -59 | 18* | -7 | 36* | 7
CN1CCN(c2ncnc(Cl)c2N)CC1 | -2 | -5 | 3 | 4 | 7 | -3
O=C(Cc1ccccn1)N1CCCCN2[C@H](C1)[C@@H](c1ccc(-c3ccccc3F)cc1)[C@@H]2CO | nt | 1 | nt | nt | nt | nt
CC=Cc1ccc2n(c1=O)C[C@@H]1[C@@H](CO)[C@H](C(=O)O)[C@H]2N1S(=O)(=O)c1ccccc1C (mixture of isomers) | nt | 0 | nt | nt | nt | nt
CCOc1cc2c(cc1OCC)-n1cccc1C(c1cccc(F)c1F)NC2 (centres undefined) | -1 | -2 | 10* | 5 | -10 | 14
CC=Cc1ccc2n(c1=O)C[C@@H]1[C@@H](CO)[C@H](C(=O)OC)[C@H]2N1S(=O)(=O)c1cccc(C)c1 (mixture of isomers) | nt | 2 | nt | nt | nt | nt
